The whole screen tested about 2,100 compounds, of which about 650 (31%) were called active. Inconclusive results (about 16%) are left out. Some of the results follow. Unmarked numbers belong to inactive results. The call rests on the fitted dose curve; in most records, active means well fitted inhibition curve with a large enough effect; inconclusive means small, poorly fitted or top-dose-only effect; inactive means flat fitted curve, though single readings scatter.
Experiment: qHTS for inhibitors of Vif-A3G interactions: Cherry picks; further: nearly all actives have a fitted effect of over 80% in size; on activity, negative = fluorescence increase: % of control where 0% means no effect
Conditions: HeLa A3G-eYFP + Vif (tagged APOBEC3G with the HIV-1 protein that degrades it), 24 h; Potency: eYFP fluorescence increase; series mostly up to 36.9 µM; activity, negative = fluorescence increase: at the top concentration
Text: The recent discovery and characterization of host restriction factors, which provide a potent defense to invading retroviruses, has provided new targets for antiviral drug development. APOBEC3G (A3G) and APOBEC3F (A3F) are potent cytidine deaminases that block HIV-1 replication; HIV-1 expresses the Vif protein, which counteracts A3G and A3F by binding to them and inducing their proteasomal degradation. The Vif-A3G and Vif-A3F interactions provide two potential targets for development of small molecules which can interfere with the ability of Vif to degrade A3G or A3F. […] To identify inhibitors that can interfere with Vif mediated degradation of A3G and A3F, we have developed Hela cell lines that stably express A3G or A3F tagged with eYFP at the C-terminal end (A3G-eYFP or A3F-eYFP, respectively) and Vif. In the absence of an inhibitor, Vif induces degradation of A3G-eYFP and A3F-eYFP, and the cells are not fluorescent. In the presence of an inhibitor, it is expected that Vif will be unable to degrade A3G-eYFP and/or A3F-eYFP, resulting in an increase in yellow fluorescence. In this assay, Vif A3G was screened against the cherry picks ordered from the MLSMR. NIH Chemical Genomics Center [NCGC] NIH Molecular Libraries Probe Centers Network [MLPCN] MLPCN Grant: MH093245 Assay Submitter (PI): Vinay Pathak, National Cancer Institute
A3G-Vif cells were harvested from T225 flask and resuspended in phenol free OPTI-MEM medium with 5% FBS. Then 5 uL of 140,000 cells/mL resuspended cells was dispensed into each well of low base Aurora COC 1,536-well plates (black walled, clear bottom) using a Multidrop Combi dispenser. After overnight culture at 37 deg C with 5% CO2, a total of 23 nL of compounds at 5 selected concentrations from the NPC or positive control (2 mM stock of MG132) in DMSO was transferred to each well of the assay plate using a pintool (Kalypsys, San Diego, CA), and the plates were further incubated at 37 deg C with 5% CO2 for 24 hours. After that, the plates were measured on Acumen Explorer (TTP Lab Tech). The fluorescence was detected by 488 nm/Ex and […].
Potency means the concentration at half of the fitted maximal effect.

SMILES	activity, negative = fluorescence increase	Potency
Cc1ccc2c(CC(=O)NCc3ccco3)coc2c1C	-4.36%	–
Cc1nc2c3cc(F)ccc3n(Cc3ccccc3F)c2s1	-11.9%	–
CCOC(=O)N1CCc2c(sc3c2C(=O)NC(c2ccc(N(C)C)cc2)N3)C1 (stereo not given)	–	20.6 µM (active)
Cc1ccc2nc(/C(C#N)=C/c3ccc(-c4ccc(F)cc4F)o3)[nH]c2c1	–	23.1 µM (active)
Cn1cccc1/C=C1\SC(=Nc2ccccc2)NC1=O	-0.492%	–
CCc1ccc(CNC(=O)Cc2ccc(NC(=O)C3=C(C)OCCS3)cc2)cc1	-1.61%	–
CCOC(=O)C1=C(C)N=c2sc(=Cc3cc(Cl)c(OCC(=O)O)c(Cl)c3)c(=O)n2C1c1cccc(OC)c1 (stereo not given)	-25.7%	–
CC(=O)Nc1ccc2nc(NC(=O)c3ccc([N+](=O)[O-])o3)sc2c1	1.09%	–
O=C(Cc1n[nH]c(=O)c2ccccc12)OCC(=O)c1ccc2c(c1)OCCO2	-14.4%	–
CC(=O)c1sc2nc(-c3cccs3)cc(C(F)(F)F)c2c1N	–	7.31 µM (active)
CCN(CC)C(=O)Cn1c(=O)n(-c2ccccc2)c(=O)c2c3c(sc21)CCC3	11.4% [at 46.1 µM]	–
COc1ccc(NC(=O)c2ccc(NC(=O)C(C)C)cc2)c([N+](=O)[O-])c1	–	10.3 µM (active)
COc1ccc(-n2nnnc2-c2cccc(OC)c2)cc1	-9.47%	–
CCCOc1ccccc1C1CC(=O)NC2=C1C(=O)CCC2 (stereo not given)	-1.81%	–
CCOc1cc(/C=C2\CCC/C(=C\c3cc(Cl)c(O)c(OCC)c3)C2=O)cc(Cl)c1O	–	12.5 µM (active)
CCOC(=O)Cc1ccc(Nc2nc3cc(-c4sccc4C)sc3c(=O)n2C)cc1	1.41%	–
CCOC(=O)c1ccc(NC(=O)CSc2nc(-c3ccc(OC)cc3)cc(C(F)(F)F)c2C#N)cc1	–	20.6 µM (active)
CCOc1ccc(-c2cc(C(=O)N/N=C(\C)c3cccnc3)c3ccccc3n2)cc1	-5.98%	–
Cc1ccc2nc(SCC(=O)Nc3ccc4sc(C)nc4c3)c(C#N)cc2c1	–	18.4 µM (active)
COc1ccc(NC(=O)C2Cc3c(-c4ccc(NC(C)=O)cc4)ccnc3O2)cn1 (stereo not given)	-12.1%	–
CC(=O)N/N=C/c1cc(C(C)C)cc(/C=N/NC(C)=O)c1O	–	23.1 µM (active)
Cc1ccc(S(=O)(=O)Nc2cc(-c3nn(C)c(=O)c4ccccc34)ccc2N2CCOCC2)cc1	-12.2%	–
N#CC1=C(N)Oc2cc(N)ccc2C1c1cccc(Br)c1 (stereo not given)	-12.2%	–
CCOC(=O)N1CCN(/C=C(\C#N)c2nc3ccccc3s2)CC1	–	18.4 µM (active)
CC(=Nc1ccccc1)C1=C(O)C(Cc2ccccc2)NC1=O (stereo not given)	-18.4%	–

SMILES	activity, negative = fluorescence increase	Potency
CN1C(=O)/C(=C\c2ccc(N(C)C)cc2)OC1=S	–	4.98 µM (active)
COc1ccc(NC(=O)CN2C(=O)C3(SCC(=O)N3c3ccccc3)c3ccccc32)cc1Cl (stereo not given)	-4.85% [at 46.1 µM]	–
Cc1ccc2c(c1)sc(-c1ccc(N(C)C)cc1)[n+]2C	–	20.6 µM (active)
CCN1C(=O)/C(=C/c2ccc(N3CCCC3)cc2)NC1=S	–	10.3 µM (active)
Cc1ccsc1/C=N\NC(=O)c1n[nH]c2c1CCC2	-28.6%	–
COc1ccc(-c2cc(NC=O)c3ncc(-c4ccc(OC)c(OC)c4)n3c2)cc1OC	-17.9%	–
C=CCN1C(=O)C2(NNc3ccccc3O2)c2ccccc21 (stereo not given)	–	12.5 µM (active)
O=C(COC(=O)c1ccc(NS(=O)(=O)c2cccs2)cc1)NCc1ccco1	-2.14%	–
O=C1S/C(=C/c2ccc(N3CCOCC3)o2)C(=O)N1Cc1c(F)cccc1Cl	–	4.44 µM (active)
Cc1cccc(Nc2nnc(SC/C(O)=C(\C#N)c3nc4ccccc4[nH]3)s2)c1	-16.6% [at 46.1 µM]	–
Cc1nn(-c2ccc(F)cc2)c(Cl)c1/C=C1\C(=O)Nc2ccccc21	-7.22%	–
Cc1ccc(NC(=S)N/N=C2\CCCCC2C)cc1 (stereo not given)	-7.25% [at 46.1 µM]	–
O=Cc1s/c(=N\S(=O)(=O)c2ccccc2)n(CCCCl)c1Cl	-29.7% [at 46.1 µM]	–
COc1ccc(NC(=S)Nc2ncccc2C)c(OC)c1	0.453%	–
CN1/C(=C\C=C(/C#N)C(=O)Nc2ccccc2F)C(C)(C)c2ccccc21	–	9.2 µM (active)
C=CCSc1nnc(C)c(/C=C/Nc2ccc(Cl)cc2)n1	–	20.6 µM (active)
CN(C)c1ccc(/C=C/c2ccnc3ccccc23)cc1O	–	18.4 µM (active)
Cc1ccc(NC(=O)CSc2ccccc2NC(=O)c2cccc(Cl)c2)cc1Cl	2.74% [at 46.1 µM]	–
COc1ccc(-c2ccnc(-c3ccc(O)cc3)n2)cc1	-14.4%	–
CCOC(=O)c1ccc(NC(=O)Cn2ncc(Cl)c(Cl)c2=O)cc1	0.447%	–
CN(C)S(=O)(=O)c1ccc2c(c1)/C(=C/c1cc3c([nH]1)CCCC3)C(=O)N2	–	2.23 µM (active)
O=C(Cc1ccccc1)N/N=C/c1ccc(-c2ccc([N+](=O)[O-])cc2)o1	–	17.7 µM (active)
Cc1ccc(O)c(Nc2c3ccccc3nc3ccccc23)c1	-3.08% [at 46.1 µM]	–
CN(C)c1ccc(C=C2SC(=S)NC2=O)cc1	–	11.2 µM (active)
COc1ccccc1/C=N/NC(=S)Nc1cccnc1	6.65% [at 46.1 µM]	–
